In ChEMBL document CHEMBL4513216, “Probing the Open Global Health Chemical Diversity Library for Multistage-Active Starting Points for Next-Generation Antimalarials” (ACS Infect Dis, 2020):
Screen size: about 69,000 compounds; about 8,600 (12%) showed an effect of 50% or more. For the sample, strong results were picked, then their nearest neighbours and some compounds at random.

test system: Plasmodium berghei; experiment: Screen against P. berghei liver stage (PbLuc), transformed with Luciferase, at 10uM; format: functional, HepG2; settings: tested at 10 uM

SMILES | INHIBITION
Cc1cnc2c(S(=O)(=O)NCC3CCOC3)cccc2c1 (configuration not stated) | 3.15%
OCc1nnc2n1CCN(c1cnccn1)C2 | 28.5%
c1ccc(CN2CCCn3nnc(CNc4ncccn4)c3C2)nc1 | -18.4%
O=C(NCC(Cc1cccc(F)c1)N1CCCC1=O)C1CCCC1 (configuration not stated) | 0.923%
Cc1nc(C)n(CC2CCCN(Cc3cccc(C(N)=O)c3)C2)n1 (configuration not stated) | -43.5%
O=C(c1cscn1)N1CCC2(CN(Cc3ccncc3)C2)C1 | 24.9%
CCn1ccnc1CN1CCN(c2ncnc3ccsc23)CC1 | -50.7%
CCOc1ccc(C#N)cc1NCc1cc(C)on1 | 51.7%
O=C(CN1C(=O)CCNC1=O)N1CCOC(c2ccc(Cl)c(Cl)c2)C1 (configuration not stated) | -52.2%
O=S(=O)(c1cncc(F)c1)N1CCC2(CCCCC2)C1 | 19.3%
COc1ccc(-c2n[nH]cc2CN(C)Cc2nccn2C)c(F)c1 | 51.5%
Cc1cc(C)nc(C2CCN(C(=O)c3cnco3)C2)n1 (configuration not stated) | -8.12%
CCS(=O)(=O)c1ccc2c(c1)N1CCS(=O)(=O)N=C1O2 | 20.1%
C[C@H]1C[C@@H]2CCN(C(=O)c3cccn3C)C[C@H]2O1 | 25%
Cc1noc(-c2cnc(NC3CC3)nc2-c2ccco2)c1C | 7.9%
O=C(CN1CCOC(CNc2cccnn2)C1)N1CCCCC1 (configuration not stated) | -55.4%

SMILES | INHIBITION
COc1cc(C(=O)NC(CC(=O)O)c2cccs2)cc(OC)c1C (configuration not stated) | 5.03%
Cc1nc[nH]c1CN1CCc2nc3scc(C)c3c(=O)n2CC1 | 26.8%
COc1cc(N2C[C@@H]3COC[C@]3(COc3ncccc3F)C2)ncn1 | 73%
COc1cc(N2C[C@H](C(=O)NCC3CC3)[C@@H]3CCO[C@@H]3C2)ncn1 | -29.3%
O=C(COc1cccc2c1CCC2=O)NCC(F)(F)F | 20%
CCn1c(N)nc2cc(C(=O)NCCCc3ccccn3)cnc21 | 11.8%
Cc1c(C2=NS(=O)(=O)N(C)C(C(=O)Nc3ccc(Br)cc3)=C2)cnn1C | 49.9%
Cc1nn(C)cc1-c1cc(C(F)F)nc2sc(C(N)=O)c(N)c12 | 1.86%
CC1c2ncc(CNC(=O)C3CC3)n2CCN1Cc1ccccn1 (configuration not stated) | -88.3%
O=C(c1cc(=O)c(OCc2ccccc2)co1)N1CCSCC1 | 21.5%
Cc1csc(NC(=O)Cn2nc(C)ccc2=O)n1 | 37.8%
CCCN1CCc2[nH]nc(C(=O)N3CCNC(=O)C3)c2C1 | -9.42%
Cc1cccc(OCCNC(=O)CN2CCc3cncnc3C2)c1 | 22.3%
COc1nc2c(cc1C(=O)N1CCCC1c1ccccn1)CCC2 (configuration not stated) | 1.74%
COCC1CCN(C(=O)c2cc(O)nc(CC(C)C)c2)CC1 | 51.1%
COCCNC(=O)CN(C)Cc1ccc(F)cc1Cl | 52.2%
